# According to PubChem BioAssay AID1508601 (ICCB-Longwood Screening Facility, Harvard Medical School, 2020):
# Out of some 5,700 compounds screened, about 85 (1%) were called active. No stated cut-off is given here; in the data, active means p53-positive nuclei above about 36% (passing the limit was not always enough); inactive means the rest. The list comes from a sample in which actives are over-represented; it also holds similar structures and randomly drawn compounds.
# Key:
# [1] = p53 stabilisation in HPV-positive human cells, imaging, p53-positive nuclei imaging, 24 h, 48 h (AID 1508601); settings: 24/48 h
# [2] = target: Cellular tumor antigen p53 (Homo sapiens) (UniProt P04637); experiment: as above; settings: 24/48 h, stronger effect = higher value
# Chain of Cellular tumor antigen p53 (Homo sapiens) (P04637 whole entry, looked up): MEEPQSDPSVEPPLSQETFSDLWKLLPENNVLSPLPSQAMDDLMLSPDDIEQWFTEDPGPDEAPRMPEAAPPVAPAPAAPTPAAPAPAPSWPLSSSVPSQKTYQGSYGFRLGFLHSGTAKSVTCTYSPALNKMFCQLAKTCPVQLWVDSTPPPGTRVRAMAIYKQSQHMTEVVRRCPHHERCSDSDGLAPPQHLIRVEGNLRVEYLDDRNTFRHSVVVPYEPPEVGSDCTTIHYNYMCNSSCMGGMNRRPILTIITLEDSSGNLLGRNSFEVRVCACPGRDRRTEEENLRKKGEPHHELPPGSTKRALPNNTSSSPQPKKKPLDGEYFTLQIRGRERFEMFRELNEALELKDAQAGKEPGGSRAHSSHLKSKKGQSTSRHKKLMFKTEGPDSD
# [3] = measured here: cell number at 24 h, Library stock concentration: 3.33 mM
# [4] = measured here: cell number at 24 h, Library stock concentration: 10 mM
# [5] = measured here: cell number at 48 h, Library stock concentration: 3.33 mM
# [6] = measured here: cell number at 48 h, Library stock concentration: 10 mM
# [7] = Library stock concentration: 3.33 mM
# [8] = Library stock concentration: 10 mM
# [9] = measured here: p53 positive nuclei at 24 h, Library stock concentration: 3.33 mM
# [10] = measured here: p53 positive nuclei at 24 h, Library stock concentration: 10 mM
# [11] = measured here: cell number at 24 h, concentration not given here
# [12] = measured here: cell number at 48 h, concentration not given here
# [13] = measured here: p53 positive nuclei at 24 h, concentration not given here
smiles,measurement,setting,value
CC(C)(CO)c1cc2cc(NC(=O)C3(c4ccc5c(c4)OC(F)(F)O5)CC3)c(F)cc2n1CC(O)CO (stereo not drawn),"nuclei count, normalised","[1]; measured here: cell number at 24 h, Library stock concentration: 80 uM",99.2%
same,"nuclei count, normalised","[1]; measured here: cell number at 24 h, Library stock concentration: 400 uM",104%
same,"nuclei count, normalised","[1]; measured here: cell number at 24 h, Library stock concentration: 2 mM",106%
same,"nuclei count, normalised",[1]; [3],118%
same,"nuclei count, normalised",[1]; [4],113%
same,"nuclei count, normalised","[1]; measured here: cell number at 48 h, Library stock concentration: 80 uM",105%
same,"nuclei count, normalised","[1]; measured here: cell number at 48 h, Library stock concentration: 400 uM",107%
same,"nuclei count, normalised","[1]; measured here: cell number at 48 h, Library stock concentration: 2 mM",110%
same,"nuclei count, normalised",[1]; [5],120%
same,"nuclei count, normalised",[1]; [6],111%
same,"p53-positive nuclei, normalised",[2]; Library stock concentration: 80 uM,0.0351% (inactive)
same,"p53-positive nuclei, normalised",[2]; Library stock concentration: 400 uM,0.0964% (inactive)
same,"p53-positive nuclei, normalised",[2]; Library stock concentration: 2 mM,-0.0537% (inactive)
same,"p53-positive nuclei, normalised",[2]; [7],-0.0559% (inactive)
same,"p53-positive nuclei, normalised",[2]; [8],0.115% (inactive)
same,"p53-positive nuclei, normalised","[2]; measured here: p53 positive nuclei at 24 h, Library stock concentration: 80 uM",0.0925%
same,"p53-positive nuclei, normalised","[2]; measured here: p53 positive nuclei at 24 h, Library stock concentration: 400 uM",0.0862%
same,"p53-positive nuclei, normalised","[2]; measured here: p53 positive nuclei at 24 h, Library stock concentration: 2 mM",-0.0708%
same,"p53-positive nuclei, normalised",[2]; [9],-0.244%
same,"p53-positive nuclei, normalised",[2]; [10],0.119%
O=C(c1cc(-c2cncnc2)nc2cc(F)ccc12)N1CCCC1Cc1cccnc1 (stereo not drawn),"nuclei count, normalised",[1]; [11],109%
same,"nuclei count, normalised",[1]; [12],110%
same,"p53-positive nuclei, normalised",[2]; concentration not given here,0.0107% (inactive)
same,"p53-positive nuclei, normalised",[2]; [13],0.143%
O=C1CN2Cc3c(ccc(Cl)c3Cl)N=C2N1,"nuclei count, normalised","[1]; measured here: cell number at 24 h, Library stock concentration: 46 uM",88.7%
same,"nuclei count, normalised","[1]; measured here: cell number at 24 h, Library stock concentration: 278 uM",80.4%
same,"nuclei count, normalised","[1]; measured here: cell number at 24 h, Library stock concentration: 1.67 mM",83.9%
same,"nuclei count, normalised",[1]; [3],57.2%
same,"nuclei count, normalised",[1]; [4],75.8%
same,"nuclei count, normalised","[1]; measured here: cell number at 48 h, Library stock concentration: 46 uM",45.1%
same,"nuclei count, normalised","[1]; measured here: cell number at 48 h, Library stock concentration: 278 uM",38.3%
same,"nuclei count, normalised","[1]; measured here: cell number at 48 h, Library stock concentration: 1.67 mM",40.9%
same,"nuclei count, normalised",[1]; [5],24.8%
same,"nuclei count, normalised",[1]; [6],40.2%
same,"p53-positive nuclei, normalised",[2]; Library stock concentration: 46 uM,85.8% (active)
same,"p53-positive nuclei, normalised",[2]; Library stock concentration: 278 uM,88.2% (active)
same,"p53-positive nuclei, normalised",[2]; Library stock concentration: 1.67 mM,89.8% (active)
same,"p53-positive nuclei, normalised",[2]; [7],84.4% (active)
same,"p53-positive nuclei, normalised",[2]; [8],87% (active)
same,"p53-positive nuclei, normalised","[2]; measured here: p53 positive nuclei at 24 h, Library stock concentration: 46 uM",5.38%
same,"p53-positive nuclei, normalised","[2]; measured here: p53 positive nuclei at 24 h, Library stock concentration: 278 uM",6.86%
same,"p53-positive nuclei, normalised","[2]; measured here: p53 positive nuclei at 24 h, Library stock concentration: 1.67 mM",6.48%
same,"p53-positive nuclei, normalised",[2]; [9],11%
same,"p53-positive nuclei, normalised",[2]; [10],6.76%
O=C1OC2(c3ccc(O)cc3Oc3cc(Oc4ccc(O)cc4)ccc32)c2ccccc21 (stereo not drawn),"nuclei count, normalised",[1]; [11],105%
same,"nuclei count, normalised",[1]; [12],107%
same,"p53-positive nuclei, normalised",[2]; concentration not given here,-0.0688% (inactive)
same,"p53-positive nuclei, normalised",[2]; [13],-0.118%
